PubChem BioAssay AID1159580 (chemical genetic matrix, 2015)
Values joined by “and” are separate entries in the source; they are usually repeats but may differ in a detail not shown here. Equal entries are not always repeated. Out of some 5,500 compounds screened, about 2,000 (36%) were called active. Roughly 18% stayed inconclusive and do not appear here. Cut-off read from the data, not from the text of the source: active = normalized growth mostly below about 0.91 (no sharp cut-off); inconclusive = no clear call, values can overlap the other calls; inactive = mostly above about 0.92. The list shows a part of the results.

Assay: chemical genetic growth profiling, strain panel (AID 1159580);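 note: tested at 20 µM; growth read once vehicle control cultures reached saturation at 30 °C; 1 = growth at the plate median or of vehicle wells; lower values mean less growth of the strain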
Details: growth OD

Measured: normalized growth

O=c1c(O)c(-c2ccc(O)c(O)c2)oc2cc(O)cc(O)c12
inactive: S. cerevisiae deletion strains, locus YKL009W, strain mrt4, active compounds read low 1.01 | S. cerevisiae deletion strains, locus YKL068W, active compounds read low 1.03 | S. cerevisiae deletion strains, locus YKL085W, strain MDH1 (second series), active compounds read low 1.06 | S. cerevisiae deletion strains, locus YKL085W, strain MDH1, active compounds read low 1.06 | S. cerevisiae deletion strains, locus YKL190W, strain CNB1, active compounds read low 0.97 | S. cerevisiae deletion strains, locus YKR001C, strain vps1, active compounds read low 0.94 | S. cerevisiae deletion strains, locus YKR026C, strain gcn3, active compounds read low 1 | S. cerevisiae deletion strains, locus YKR091W, strain srl3, active compounds read low 0.979 | S. cerevisiae deletion strains, locus YLL001W, strain dnm1, active compounds read low 0.941 | S. cerevisiae deletion strains, locus YLL026W, active compounds read low 0.982 | S. cerevisiae deletion strains, locus YLL041C, strain sdh2, active compounds read low 0.979 | S. cerevisiae deletion strains, locus YLR039C, strain RIC1, active compounds read low 0.872 | S. cerevisiae deletion strains, locus YLR058C, strain SHM2, active compounds read low 0.937 | S. cerevisiae deletion strains, locus YLR102C, strain apc9, active compounds read low 1.04 | S. cerevisiae deletion strains, locus YLR113W, strain HOG1, active compounds read low 0.98 | S. cerevisiae deletion strains, locus YLR262C, strain YPT6, active compounds read low 0.982 | S. cerevisiae deletion strains, locus YLR268W, strain sec22, active compounds read low 0.924 | S. cerevisiae deletion strains, locus YLR330W, strain CHS5, active compounds read low 0.991 | S. cerevisiae deletion strains, locus YLR371W, strain rom2, active compounds read low 0.969 | S. cerevisiae deletion strains, locus YLR384C, strain iki3, active compounds read low 0.951 | S. cerevisiae deletion strains, locus YML016C, strain PPZ1, active compounds read low 0.961 | S. cerevisiae deletion strains, locus YML032C, strain rad52, active compounds read low 1.04 | S. cerevisiae deletion strains, locus YML120C, strain ndi1, active compounds read low 0.98 | S. cerevisiae deletion strains, locus YML124C, strain tub3, active compounds read low 1.03 | S. cerevisiae deletion strains, locus YMR078C, strain ctf18, active compounds read low 1.03 | S. cerevisiae deletion strains, locus YMR125W, strain sto1, active compounds read low 1.02 | S. cerevisiae deletion strains, locus YMR129W, active compounds read low 0.955 | S. cerevisiae deletion strains, locus YMR205C, strain PFK2, active compounds read low 0.929 | S. cerevisiae deletion strains, locus YMR223W, strain ubp8, active compounds read low 0.928 | S. cerevisiae deletion strains, locus YMR231W, strain pep5, active compounds read low 0.953 | S. cerevisiae deletion strains, locus YMR263W, strain SAP30, active compounds read low 0.906 | S. cerevisiae deletion strains, locus YMR307W, strain GAS1, active compounds read low 0.683 and 1 | S. cerevisiae deletion strains, locus YNL067W, strain RPL9B, active compounds read low 0.913 | S. cerevisiae deletion strains, locus YNL128W, strain TEP1, active compounds read low 0.964 and 0.995 | S. cerevisiae deletion strains, locus YNL153C, strain GIM3, active compounds read low 0.875 and 0.922 | S. cerevisiae deletion strains, locus YNL175C, strain NOP13, active compounds read low 1.01 | S. cerevisiae deletion strains, locus YNL183C, strain NPR1, active compounds read low 0.928 | S. cerevisiae deletion strains, locus YNL197C, strain WHI3, active compounds read low 1.01 | S. cerevisiae deletion strains, locus YNL224C, strain SQS1, active compounds read low 1.02 | S. cerevisiae deletion strains, locus YNL248C, strain rpa49, active compounds read low 0.948 | S. cerevisiae deletion strains, locus YNL250W, strain rad50, active compounds read low 1.02 | S. cerevisiae deletion strains, locus YNL271C, strain bni1, active compounds read low 1.02 | S. cerevisiae deletion strains, locus YNL298W, strain CLA4, active compounds read low 1.01 | S. cerevisiae deletion strains, locus YNL307C, strain MCK1, active compounds read low 0.948 | S. cerevisiae deletion strains, locus YNL322C, strain KRE1 (second series), active compounds read low 0.941 | S. cerevisiae deletion strains, locus YNL322C, strain KRE1, active compounds read low 0.929 | S. cerevisiae deletion strains, locus YNR049C, strain mso1, active compounds read low 0.967 | S. cerevisiae deletion strains, locus YNR052C, strain pop2, active compounds read low 1 | S. cerevisiae deletion strains, locus YOL006C, strain TOP1, active compounds read low 0.616 | S. cerevisiae deletion strains, locus YOL012C, strain htz1 0.39 | S. cerevisiae deletion strains, locus YOL147C, strain pex11, active compounds read low 1.03 | S. cerevisiae deletion strains, locus YOR001W, strain rrp6, active compounds read low 0.925 | S. cerevisiae deletion strains, locus YOR061W, strain CKA2, active compounds read low 0.939 | S. cerevisiae deletion strains, locus YOR069W, strain VPS5, active compounds read low 0.974 | S. cerevisiae deletion strains, locus YOR080W, strain dia2, active compounds read low 0.925 | S. cerevisiae deletion strains, locus YOR083W, strain WHI5 (second series), active compounds read low 0.994 | S. cerevisiae deletion strains, locus YOR136W, strain idh2, active compounds read low 1.01 | S. cerevisiae deletion strains, locus YOR144C, strain elg1, active compounds read low 1.03 | S. cerevisiae deletion strains, locus YOR184W, strain ser1, active compounds read low 0.92 | S. cerevisiae deletion strains, locus YOR231W, strain MKK1, active compounds read low 0.991 | S. cerevisiae deletion strains, locus YOR265W, strain rbl2, active compounds read low 0.963 | S. cerevisiae deletion strains, locus YOR290C, strain snf2, active compounds read low 0.888 | S. cerevisiae deletion strains, locus YOR316C, strain cot1, active compounds read low 1.04 | S. cerevisiae deletion strains, locus YPL055C, strain LGE1, active compounds read low 0.86 and 1 | S. cerevisiae deletion strains, locus YPL078C, strain atp4, active compounds read low 0.927 | S. cerevisiae deletion strains, locus YPL240C, strain hsp82, active compounds read low 0.936 | S. cerevisiae deletion strains, locus YPL241C, strain CIN2, active compounds read low 0.987 | S. cerevisiae deletion strains, locus YPL256C, strain CLN2, active compounds read low 0.982 | S. cerevisiae deletion strains, locus YPR119W, strain clb2, active compounds read low 1.05 | S. cerevisiae deletion strains, locus YPR141C, strain kar3, active compounds read low 1.01 | S. cerevisiae deletion strains, locus YPR163C, strain tif3, active compounds read low 1.03 | S. cerevisiae deletion strains, locus YPR167C, strain met16, active compounds read low 1.02 | S. cerevisiae deletion strains, strain wtn01, active compounds read low 0.931 | S. cerevisiae strains, strain wild type, active compounds read low 0.912
active: S. cerevisiae deletion strains, locus YKL160W, strain elf1, active compounds read low 0.87 | S. cerevisiae deletion strains, locus YLR027C, strain aat2, active compounds read low 0.893 | S. cerevisiae deletion strains, locus YLR221C, strain rsa3, active compounds read low 0.906 | S. cerevisiae deletion strains, locus YLR258W, strain gsy2, active compounds read low 0.878 | S. cerevisiae deletion strains, locus YLR262C, strain YPT6 (second series), active compounds read low 0.779 | S. cerevisiae deletion strains, locus YLR320W, strain mms22, active compounds read low 0.869 | S. cerevisiae deletion strains, locus YLR342W, strain FKS1 (second series), active compounds read low 0.719 | S. cerevisiae deletion strains, locus YLR342W, strain FKS1, active compounds read low 0.8 | S. cerevisiae deletion strains, locus YLR357W, strain rsc2, active compounds read low 0.713 | S. cerevisiae deletion strains, locus YLR370C, strain arc18, active compounds read low 0.859 | S. cerevisiae deletion strains, locus YLR418C, strain cdc73, active compounds read low 0.775 | S. cerevisiae deletion strains, locus YMR058W, strain fet3, active compounds read low 0.882 | S. cerevisiae deletion strains, locus YNL071W, strain lat1, active compounds read low 0.848 | S. cerevisiae deletion strains, locus YNL209W, strain ssb2, active compounds read low 0.636 | S. cerevisiae deletion strains, locus YNL233W, strain BNI4, active compounds read low 0.859 | S. cerevisiae deletion strains, locus YOR070C, strain gyp1, active compounds read low 0.885 | S. cerevisiae deletion strains, locus YOR083W, strain WHI5, active compounds read low 0.808 | S. cerevisiae deletion strains, locus YOR106W, strain vam3, active compounds read low 0.653 | S. cerevisiae deletion strains, locus YOR270C, strain vph1, active compounds read low 0.749 | S. cerevisiae deletion strains, locus YPL051W, strain arl3, active compounds read low 0.814 | S. cerevisiae deletion strains, locus YPL106C, strain sse1, active compounds read low 0.783
